This note sets out measurements from PubChem BioAssay (NCATS).

Results filed as inconclusive are left out. Calls of active or inactive are those of the source. Unless noted, calls come from the whole dose curve; as a rule, active = well fitted curve in the direction sought with a large enough effect; inconclusive = small, poorly fitted or top-dose-only effect, or another doubt; inactive = no such curve, though single readings can be large; an effect the other way counts as inactive or inconclusive.

Experiment [1] can be described thus: qHTS assay for small molecule agonists of retinoid X receptor alpha signaling (AID 588544; calls by dose curve;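 for activation: 0% = DMSO basal wells and 100% = reference agonist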). As to conditions: HEK293T RXRa-UAS-bla, beta-lactamase reporter, 18 h; 530 nm emission. (In general: In qHTS, concentration-response curves come from the screen itself.)
Experiment [2] has as its target Retinoic acid receptor RXR-alpha (Homo sapiens) (UniProt P19793). The experiment is described as above. As to conditions: HEK293T RXRa-UAS-bla, beta-lactamase reporter, 18 h; series mostly up to 76.7 µM.
Experiment [3] deals with Thyroid hormone receptor beta (Homo sapiens) (UniProt P10828). The experiment is described as follows: qHTS assay for small molecule agonists of thyroid hormone receptor beta signaling (AID 588545; calls by dose curve;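 note: 0% = DMSO only and 100% = 10 nM T3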). The note with it: TR-UAS-bla GripTite HEK 293, beta-lactamase ratio, agonist mode, 18 h, percent of T3 response, DMSO as zero; series mostly up to 76.7 µM. Put shortly: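 Stimulation of a TR-driven beta-lactamase reporter was quantified in GripTite HEK 293 cells. Compound series ran for 18 hrs; curves were normalized to T3 and DMSO controls and fitted to yield EC50.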
Thyroid hormone receptor beta (Homo sapiens), sequence (P10828 whole entry, looked up): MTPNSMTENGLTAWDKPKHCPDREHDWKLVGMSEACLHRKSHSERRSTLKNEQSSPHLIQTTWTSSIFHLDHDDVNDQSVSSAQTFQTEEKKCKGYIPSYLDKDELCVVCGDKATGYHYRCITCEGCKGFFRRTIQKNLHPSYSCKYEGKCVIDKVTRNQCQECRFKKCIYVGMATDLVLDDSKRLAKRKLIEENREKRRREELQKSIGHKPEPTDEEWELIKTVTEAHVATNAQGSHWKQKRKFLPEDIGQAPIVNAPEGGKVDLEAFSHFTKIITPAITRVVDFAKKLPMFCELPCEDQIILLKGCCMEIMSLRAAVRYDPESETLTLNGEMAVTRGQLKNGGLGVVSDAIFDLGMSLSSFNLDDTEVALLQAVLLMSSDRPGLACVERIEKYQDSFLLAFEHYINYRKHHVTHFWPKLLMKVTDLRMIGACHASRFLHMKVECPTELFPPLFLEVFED

A short description of experiment [4]: qHTS assay for small molecule antagonists of retinoid X receptor alpha signaling (AID 588546; active = well fitted inhibition curve with a large enough effect in the signal ratio, with a control signal flat, not every such curve was filed as active; the % refers to the signal ratio;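 note: cells stimulated with 9-cis-retinoic acid as agonist; % is set by controls: 0 for no effect and ±100 for the full control effect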). As to conditions: HEK293T RXRa-UAS-bla, beta-lactamase ratio, antagonist mode; measured here: W530 green channel, cytotoxicity proxy. The essentials: (§1)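 Beta-lactamase reporter inhibition, read as CCF4 fluorescence ratio (ex 405, em 460/530 nm) after 2 h at RT. HEK293T UAS-bla cells, 2500/well, were stimulated with 9-cis-RA at 500 or 100 nM final alongside test compound for 18 h at 37 C.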

Experiment [5] addresses Retinoic acid receptor RXR-alpha (Homo sapiens) (UniProt P19793). The experiment is described as above. As to conditions: HEK293T RXRa-UAS-bla, beta-lactamase ratio, antagonist mode. Put shortly: as §1
The target in experiment [6] is Thyroid hormone receptor beta (Homo sapiens) (UniProt P10828). The experiment is described as follows: qHTS assay for small molecule antagonists of thyroid hormone receptor beta signaling (AID 588547; active = well fitted inhibition curve with a large enough effect in the signal ratio, with a control signal flat, not every such curve was filed as active; the % refers to the signal ratio;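 note: cells stimulated with 0.4 nM T3 agonist during compound exposure; % is set by controls: 0 for no effect and ±100 for the full control effect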). As to conditions: TR-UAS-bla HEK293, beta-lactamase ratio, antagonist mode, 18 h. Put shortly:
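TR-UAS-bla GripTite HEK293 cells in 2% charcoal/dextran FBS medium were preincubated 4 h at 37 C, given compound (0.59 nM to 92 uM) plus 0.4 nM T3 (final) for 18 h, then CCF4 for 2 h at RT; Hill fit gave IC50.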

Experiment [7] concerns the target Voltage-gated inwardly rectifying potassium channel KCNH2 (Homo sapiens) (UniProt Q12809). Description: qHTS Assay for Small Molecule Inhibitors of the Human hERG Channel Activity (AID 588834).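 Note: top concentration of the series differs between compounds; % is set by controls: 0 for no effect and ±100 for the full control effect; lower thallium flux fluorescence means stronger hERG block; nearly all actives have a fitted effect of over 50% in size.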 As to conditions: U2OS BacMam hERG, FluxOR thallium flux fluorescence; series mostly up to 92.2 µM. The essentials:
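U2OS cells transduced with hERG via BacMam (MOI ~100), plated 2000/well, loaded with FluxOR thallium dye, compound ~10 min, then stimulation buffer; fluorescence decrease read kinetically; AC50 from Hill fits.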

The nature of experiment [8]: qHTS assay for small molecule agonists of the antioxidant response element (ARE) signaling pathway (AID 651741; active = well fitted activation curve with a large enough effect in the signal ratio; the % refers to the signal ratio; note: % of control where 0% means no effect). As to conditions: HepG2 ARE-bla reporter, beta-lactamase FRET ratio, 16 h; series mostly up to 96 µM. Put shortly:
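Compounds in DMSO are pinned onto HepG2 ARE-bla cells (2,000/well) that were preincubated 5 h; plates stay 16 h at 37 C, then beta-lactamase activity is detected with LiveBLAzer B/G substrate by fluorescence.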

A short description of experiment [9]: qHTS assay for small molecule activators of the p53 signaling pathway (AID 651743; active = well fitted activation curve with a large enough effect in the signal ratio, not every such curve was filed as active; the % refers to the signal ratio; note: % of control where 0% means no effect). The note with it: HCT-116 p53RE-bla, beta-lactamase FRET ratio, 16 h; stronger effect = higher value. Put shortly: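 Cell-based beta-lactamase reporter (p53 response elements, HCT-116 background). After a 5-hour preincubation, cells received compound for 16 hours at 37 C; substrate development ran 2 hours at room temperature.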

A short description of experiment [10]: qHTS assay for small molecule activators of the nuclear factor-kappa B (NF-kB) signaling pathway (AID 651749; active = well fitted activation curve with a large enough effect in the signal ratio; the % refers to the signal ratio; note: % of control where 0% means no effect). As to conditions: NF-kB-bla ME-180 cells, beta-lactamase FRET ratio, 16 h; stronger effect = higher value. Put shortly: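 Screening used 2,000 ME-180 reporter cells per well exposed to pinned compound (23 nL) or DMSO; after 16 hr at 37C, beta-lactamase expression under NF-kB control was assessed through FRET.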

Experiment [11] in a line: qHTS assay for small molecule disruptors of the mitochondrial membrane potential - 5 hr assay (AID 651755; calls by dose curve; note: % is set by controls: 0 for no effect and ±100 for the full control effect; nearly all actives have a fitted effect of over 40% in size). As to conditions: JC-1-type ratio dye; series mostly up to 92.2 µM. The essentials: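 HepG2 cells, attached overnight at 37C, were exposed to compound or DMSO for 5 hr at 37C, 5% CO2. Mito-MPS dye was then added for 30 min, and fluorescence read at 490/535 nm (monomers) and 540/590 nm (aggregates).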

Experiment [12] addresses Tumor necrosis factor (Homo sapiens) (UniProt P01375). Description: qHTS assay to identify small molecules that stimulate Tumor Necrosis Factor-alpha (TNF-alpha) secretion (AID 651757; active = well fitted curve in the direction sought with a large enough effect in the signal ratio; the % refers to the signal ratio; note: 0% is about no effect). As to conditions: Human cells, HTRF 665/615 ratio; series mostly up to 92.2 µM. The essentials:
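Read-out is HTRF, a TR-FRET sandwich of cryptate- and XL665-labeled anti-TNF-alpha antibodies detecting cytokine secreted by THP-1 cells. Cells had been incubated with test compounds at 37 C for 17 hrs beforehand.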

Experiment [13] has as its target Peroxisome proliferator-activated receptor alpha (Homo sapiens) (UniProt Q07869). Description: qHTS assay for small molecule agonists of the peroxisome proliferator-activated receptor alpha (PPARalpha) signaling pathway (AID 651778). Note: % of control where 0% means no effect. As to conditions: PathHunter PPARalpha complementation, chemiluminescence, 6 h; stronger effect = higher value. Put shortly:
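Cells plated at 2,000/well and held overnight at 37 C, 5% CO2, then compound added by pin tool for 6 hr; after PathHunter detection reagent and 60 min at room temperature, chemiluminescence from enzyme complementation was read.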

Experiment [14] concerns the target Nuclear receptor ROR-gamma (Homo sapiens) (UniProt P51449). Description: qHTS assay for small molecule antagonists of the retinoid-related orphan receptor gamma (ROR-gamma) signaling pathway (AID 651802).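 Note: luciferase reporter luminescence driven by ROR response element; % is set by controls: 0 for no effect and ±100 for the full control effect; nearly all actives have a fitted effect of over 60% in size.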 As to conditions: ROR-gamma antagonist cell reporter assay; series mostly up to 92.2 µM. Put shortly:
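CHO, TET-inducible ROR + RORE-LUC reporter, 1536-well qHTS. Compound pinned, doxycycline added, 16hr 37C/5% CO2. ONE-Glo, 30 min RT, luminescence; signal drop scored as antagonism.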

The nature of experiment [15]: qHTS assay for small molecule agonists of the antioxidant response element (ARE) signaling pathway measured by Nrf2-dependant transcriptional activity (AID 720636; active = well fitted curve in the direction sought with a large enough effect in the repeat runs; an effect the other way counts as inactive or inconclusive; note: % of control where 0% means no effect). As to conditions: ARE-luc HepG2, Nrf2 luciferase reporter, 16 h; series mostly up to 92.4 µM. Put shortly:
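ARE-luc HepG2 cells carrying an Nrf2-responsive luciferase reporter, in medium with 1% dialyzed FBS, exposed to compound for 16 hr at 37 C, 5% CO2. Luminescence read 30 min after ONE-Glo addition.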

The nature of experiment [16]: qHTS assay for small molecule antagonists of the retinoid-related orphan receptor gamma (ROR-gamma) signaling pathway - cell viability counter screen (AID 720652; active = well fitted curve in the direction sought with a large enough effect in the repeat runs; an effect the other way counts as inactive or inconclusive;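 note: compound exposure lasted 16 hr before ATP read; % is set by controls: 0 for no effect and ±100 for the full control effect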). As to conditions: RORgamma reporter cell line viability counter screen; series mostly up to 92.2 µM. Put shortly: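 Luminescence from CellTiter-Glo after 30 min at room temperature reported cellular ATP as the cytotoxicity measure. Cells were the CHO reporter line with doxycycline-induced ROR-gamma expression, exposed to compound for 16 hr at 37 C.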

A short description of experiment [17]: qHTS assay for small molecule disruptors of the mitochondrial membrane potential - 1 hr assay (AID 651754; calls by dose curve; note: % is set by controls: 0 for no effect and ±100 for the full control effect; nearly all actives have a fitted effect of over 35% in size). As to conditions: series mostly up to 92.2 µM. Put shortly:
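HepG2, 2,000 cells/well, overnight attachment; cpd or DMSO 1 hr, 37C/5% CO2; Mito-MPS dye 30 min, 37C; fluorescence monomer (490/535) and aggregate (540/590).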

The nature of experiment [18]: qHTS assay for environmental chemicals that activate the Aryl hydrocarbon Receptor (AhR) signaling pathway (AID 651777). Note: % of control where 0% means no effect; nearly all actives have a fitted effect of over 15% in size. As to conditions: 1A2-DRE human hepatoma cells, luciferase, 24 h; activation: stronger effect = higher value. The essentials:
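Human hepatoma 1A2-DRE cells stably carrying a DRE/CYP1A2 promoter–luciferase reporter, 1,200 cells/well, exposed to compound 24 hr at 37 C. Luciferase read by One-Glo luminescence after 30 min at room temperature; increased signal marks AhR activation.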

Experiment [19] can be described thus: qHTS assay for small molecule agonists of the antioxidant response element (ARE) signaling pathway measured by Nrf2-dependant transcriptional activity - cell viability counter screen (AID 720653; active = well fitted curve in the direction sought with a large enough effect in the repeat runs; an effect the other way counts as inactive or inconclusive; note: % is set by controls: 0 for no effect and ±100 for the full control effect). As to conditions: ARE-bla HepG2 viability, CellTiter-Glo ATP luminescence, 16 h; stronger effect = lower value. The essentials: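 ARE-bla HepG2 cells (2,000/well) rested 5 hrs at 37C/5% CO2, then exposed to compounds in DMSO for 16 hrs. Viability was read in the same wells as intracellular ATP by luminescence, 30 min at room temperature after reagent addition.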

Experiment [20] can be described thus: qHTS assay to identify small molecules that stimulate interleukin-8 (IL-8) secretion (AID 651758; active = well fitted activation curve with a large enough effect in the signal ratio; the % refers to the signal ratio; note: 0% is about no effect). As to conditions: HTRF ratio (665/615); series mostly up to 92.2 µM. The essentials:
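THP-1, 2000 cells/well; cpd 16 h, 37 C; add cryptate + XL665 anti-IL-8 Abs; RT 1-3 h; TR-FRET read.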

Voltage-gated inwardly rectifying potassium channel KCNH2 (Homo sapiens), sequence (Q12809 whole entry, looked up): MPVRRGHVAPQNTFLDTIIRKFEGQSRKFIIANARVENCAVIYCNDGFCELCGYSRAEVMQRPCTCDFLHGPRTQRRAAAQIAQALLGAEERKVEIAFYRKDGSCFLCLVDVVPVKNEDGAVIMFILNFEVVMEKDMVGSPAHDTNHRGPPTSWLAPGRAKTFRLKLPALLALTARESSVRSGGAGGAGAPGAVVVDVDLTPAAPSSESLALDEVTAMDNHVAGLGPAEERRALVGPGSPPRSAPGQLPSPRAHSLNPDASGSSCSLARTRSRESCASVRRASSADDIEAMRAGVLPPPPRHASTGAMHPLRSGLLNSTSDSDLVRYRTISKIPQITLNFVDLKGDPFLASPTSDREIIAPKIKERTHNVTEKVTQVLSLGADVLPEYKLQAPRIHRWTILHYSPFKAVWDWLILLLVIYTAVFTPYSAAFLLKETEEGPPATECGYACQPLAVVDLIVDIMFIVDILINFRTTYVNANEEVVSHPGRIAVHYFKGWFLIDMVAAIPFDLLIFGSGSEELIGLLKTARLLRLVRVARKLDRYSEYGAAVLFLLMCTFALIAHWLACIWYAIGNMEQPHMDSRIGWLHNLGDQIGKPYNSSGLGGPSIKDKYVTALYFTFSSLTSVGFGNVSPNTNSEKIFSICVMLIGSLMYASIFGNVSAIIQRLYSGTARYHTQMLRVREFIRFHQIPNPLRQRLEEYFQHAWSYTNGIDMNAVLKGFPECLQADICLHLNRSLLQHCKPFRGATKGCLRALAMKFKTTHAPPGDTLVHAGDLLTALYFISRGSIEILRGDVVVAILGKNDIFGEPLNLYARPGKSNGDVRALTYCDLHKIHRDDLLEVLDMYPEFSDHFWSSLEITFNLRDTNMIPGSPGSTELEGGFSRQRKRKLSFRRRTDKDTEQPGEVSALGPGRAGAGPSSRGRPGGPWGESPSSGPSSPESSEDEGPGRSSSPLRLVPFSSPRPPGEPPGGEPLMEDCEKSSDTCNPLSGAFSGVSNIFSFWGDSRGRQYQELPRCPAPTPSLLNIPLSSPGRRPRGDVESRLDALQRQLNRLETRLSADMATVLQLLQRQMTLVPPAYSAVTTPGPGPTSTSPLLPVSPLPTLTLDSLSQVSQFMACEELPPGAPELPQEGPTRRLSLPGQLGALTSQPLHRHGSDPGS
Tumor necrosis factor (Homo sapiens), sequence (P01375 whole entry, looked up): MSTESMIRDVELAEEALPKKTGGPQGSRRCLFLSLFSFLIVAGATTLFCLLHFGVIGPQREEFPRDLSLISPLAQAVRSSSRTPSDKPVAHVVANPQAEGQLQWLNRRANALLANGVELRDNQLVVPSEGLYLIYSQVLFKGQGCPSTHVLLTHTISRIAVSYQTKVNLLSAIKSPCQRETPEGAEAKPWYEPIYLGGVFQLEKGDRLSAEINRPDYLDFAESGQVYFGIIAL
Nuclear receptor ROR-gamma (Homo sapiens), sequence (P51449 whole entry, looked up): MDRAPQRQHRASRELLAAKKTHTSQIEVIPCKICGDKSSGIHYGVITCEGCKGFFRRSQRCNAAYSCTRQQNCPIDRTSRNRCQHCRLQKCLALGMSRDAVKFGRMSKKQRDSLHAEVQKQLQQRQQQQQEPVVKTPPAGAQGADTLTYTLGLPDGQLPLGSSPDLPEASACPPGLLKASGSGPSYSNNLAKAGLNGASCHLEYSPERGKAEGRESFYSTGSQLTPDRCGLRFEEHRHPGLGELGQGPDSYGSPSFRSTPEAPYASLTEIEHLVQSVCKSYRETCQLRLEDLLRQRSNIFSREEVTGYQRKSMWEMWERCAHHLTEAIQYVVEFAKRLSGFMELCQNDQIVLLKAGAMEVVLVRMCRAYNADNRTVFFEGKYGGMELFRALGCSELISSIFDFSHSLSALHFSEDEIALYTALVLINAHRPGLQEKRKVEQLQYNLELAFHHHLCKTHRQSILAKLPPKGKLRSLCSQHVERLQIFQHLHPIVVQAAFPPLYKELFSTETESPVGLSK
Peroxisome proliferator-activated receptor alpha (Homo sapiens), sequence (Q07869 whole entry, looked up): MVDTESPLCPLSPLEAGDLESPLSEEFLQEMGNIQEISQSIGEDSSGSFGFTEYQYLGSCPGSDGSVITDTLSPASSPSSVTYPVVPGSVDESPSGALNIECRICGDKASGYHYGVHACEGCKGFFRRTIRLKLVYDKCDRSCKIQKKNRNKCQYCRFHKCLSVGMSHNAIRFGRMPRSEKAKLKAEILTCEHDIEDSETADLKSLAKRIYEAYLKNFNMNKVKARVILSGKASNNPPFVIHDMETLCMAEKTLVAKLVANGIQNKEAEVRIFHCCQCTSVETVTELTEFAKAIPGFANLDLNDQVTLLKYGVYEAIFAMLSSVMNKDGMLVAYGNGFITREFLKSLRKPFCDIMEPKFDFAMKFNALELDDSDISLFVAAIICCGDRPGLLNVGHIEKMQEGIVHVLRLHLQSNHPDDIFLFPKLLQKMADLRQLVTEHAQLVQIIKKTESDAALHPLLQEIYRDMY
Retinoic acid receptor RXR-alpha (Homo sapiens), sequence (P19793 whole entry, looked up): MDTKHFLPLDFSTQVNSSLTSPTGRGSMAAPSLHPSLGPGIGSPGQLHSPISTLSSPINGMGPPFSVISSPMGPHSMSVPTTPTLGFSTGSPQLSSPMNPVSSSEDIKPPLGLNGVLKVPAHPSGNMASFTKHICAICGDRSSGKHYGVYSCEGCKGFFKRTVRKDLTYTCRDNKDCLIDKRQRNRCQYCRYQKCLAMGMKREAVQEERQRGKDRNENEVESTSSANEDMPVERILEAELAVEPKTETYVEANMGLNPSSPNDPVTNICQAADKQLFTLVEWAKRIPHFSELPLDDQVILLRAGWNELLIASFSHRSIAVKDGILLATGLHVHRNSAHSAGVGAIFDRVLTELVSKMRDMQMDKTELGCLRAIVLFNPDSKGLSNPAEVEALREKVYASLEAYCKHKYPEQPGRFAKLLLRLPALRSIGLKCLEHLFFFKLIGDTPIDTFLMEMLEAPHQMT

With `CC(C)(O)C(=O)O`, the max response in experiment [1] was -2.22%; in experiment [4], 2.28%; in experiment [5], 3.29% (inactive); in experiment [13], 4.71% (inactive). For the same compound, the result in [2], in experiment [3] and in [15] was inactive. In addition, the activity change % (negative = inhibition) in experiment [6] was 8.51% (inactive). Moreover, the Potency result in experiment [7], in experiment [8], in [11], in experiment [12], in [14] and in experiment [16] was “inactive” in each case. For the same compound, the activation in experiment [9] was -1.64% (inactive); in experiment [10], -0.233% (inactive).
For `CCCC(C)CO` (stereo not drawn), the max response in experiment [1] was -14.8%; in experiment [4], 5%; in [5], -5.45% (inactive); in experiment [13] it was -5.48% (inactive); in experiment [19], 13.6% (inactive). Moreover, the compound was classed as inactive in experiment [2] and in experiment [3]. Besides, the activity change % (negative = inhibition) in [6] was 6.59% (inactive). For the same compound, the Potency entry in experiment [7], in [17], in [11], in [12], in [14] and in experiment [16] was “inactive” throughout. Besides, the activation in experiment [9] is 0.0206% (inactive); in [10] it was -0.126% (inactive); in experiment [18], -0.17% (inactive).
As to `CCCCN(CCO)CCCC`, the max response in experiment [1] is -2.59%; in experiment [4] it was -12.3%; in experiment [5], 4.73% (inactive); in experiment [13], -1.07% (inactive); in [19], -4.16% (inactive). Further, the result in experiment [2] and in [3] was inactive. Also, the activity change % (negative = inhibition) in [6] was 22.2% (inactive). Moreover, the Potency result in experiment [7], in [8], in experiment [17], in [11], in experiment [12] and in experiment [14] was “inactive” in each case.
`CC(=O)OCCC(C)C`: the max response in [1] is -5.59%; in [4] it was -8.93%; in [5], 2.22% (inactive); in [13], -9.14% (inactive); in experiment [19], -11% (inactive). In addition, the result in experiment [2], in experiment [3] and in [15] was inactive. In experiment [6], the activity change % (negative = inhibition) is 8.77% (inactive). For the same compound, the Potency entry in experiment [7], in [8], in experiment [11], in experiment [12], in experiment [14] and in [16] was “inactive” throughout. For the same compound, the activation in experiment [18] was 0.441% (inactive).
For the compound `O=C(O)c1ccc(Cl)cc1Cl`, the max response is -11.4% in [1]; -6.82% in [4]; 2.21% (inactive) in experiment [5]; -5.53% (inactive) in experiment [13]; -0.648% (inactive) in experiment [19]. Moreover, the call in [2], in [3] and in experiment [15] was inactive. The activity change % (negative = inhibition) in experiment [6] is -8.73% (inactive). Moreover, the Potency result in experiment [7], in experiment [17], in experiment [11], in experiment [12], in experiment [14] and in experiment [16] was “inactive” in each case. Also, the activation in experiment [9] is -4.73% (inactive); in experiment [10] it was -0.499% (inactive); in experiment [18] it was -0.705% (inactive).
Turning to `Cc1cc(C)c(N)cc1C`, the max response in experiment [1] was -11.9%; in experiment [4] it was 3.08%; in experiment [5] it was 16.4% (inactive); in [13], -4.75% (inactive); in experiment [19], 7.8% (inactive). For the same compound, the result in [2], in experiment [3] and in experiment [15] was inactive. Besides, the activity change % (negative = inhibition) in experiment [6] is -8.09% (inactive). For the same compound, the Potency result in experiment [7], in experiment [8], in [17], in experiment [12], in [20] and in [16] was “inactive” in each case. In addition, the activation in experiment [10] was -0.054% (inactive); in experiment [18], 1.62% (inactive).
